# Activity calls are given as the source filed them. The calls were made as follows: active = hit-call score of the fitted dose curve at least 0.9, where 1 is the maximum; inactive = score below 0.9.
# Tested on: SRD5A2 (gene 6716)
# Experiment: CCTE_Deisenroth_5AR_NBTE_ratio: CCTE's 5alpha-reductase NanoBRET Target Engagement Assay - Ratio, Deisenroth Lab (AID 2284322)
# Settings: actives raise or lower the signal
# Procedure: CCTE_Deisenroth_5AR NBTE (5alpha-reductase NanoBRET Target Engagement Assay) is a cell-based, single-readout assay that uses HEK293T, a human kidney cell line, with measurements taken at 5 hours after chemical dosing in a 384 well plate. This assay includes a primary and secondary screen as well as an autofluorscence screen.CCTE_Deisenroth_5AR NBTE_ratio is one of four assay components calculated from the CCTE_Deisenroth_5AR NBTE assay. It is designed to measure the ratio of target acceptor fluorophore resonance to donor bioluminescent signals.Data from the assay component CCTE_Deisenroth_5AR NBTE_ratio was analyzed into 1 assay endpoint. This assay endpoint, CCTE_Deisenroth_5AR NBTE_ratio, was analyzed with bidirectional fitting relative to DMSO as the negative control and baseline of activity. Using a type of inducible reporter, gain or loss-of-signal activity can be used to understand changes in 5alpha-reductase catalytic function. Furthermore, this assay endpoint can be referred to as a primary readout. To generalize the intended target to other relatable targets, this assay endpoint is annotated to the misc protein intended target family, where the subfamily is 5-alpha reductase.
# For transient expression of the SRD5A2-NanoLuc fusion protein, HEK293T cells are reverse transfected with pNLF1-C-SRD5A2 expression vector and incubated for 20 hours to facilitate fusion protein expression. For assay setup, 384-well non-binding surface (NBS) microplates are pre-dispensed with test chemical across an 8-point concentration series (10 nM - 29.9 uM) with two technical replicates per run. Cell suspensions are dispensed into the microplates and incubated with test chemical for a duration of three hours. Following pre-incubation with test chemical, the testosterone tracer is dispensed into each well and incubated an additional two hours. The total incubation period with test chemical is five hours, with testosterone tracer added the final two hours to reach target engagement equilibrium. For the NanoBRET endpoint measurements, a solution of Nano-Glo substrate and extracellular NanoLuc inhibitor solution is added to each test well and immediately scanned on a plate reader configured with multichromatic emission settings for donor luminescence ([…]) and acceptor fluorescence ([…]). DMSO solvent controls are included as baseline control. Plate-matched samples are run with mock tracer conditions or testosterone tracer to discriminate any potential non-specific substrate interference.
SMILES,AC50,outcome
CCCCC(CC)COC(=O)CC(C(=O)OCC(CC)CCCC)S(=O)(=O)O (stereo unspecified),75.3 µM (active),–
COc1cc(-c2nc(NC(=O)c3cc4cc(C)cc(C)c4n3CC(=O)O)sc2CCC2CCCCC2)c(OC)cc1Cl,26.3 µM (active),–
CCCCOC(=O)CCCCCCCCC(=O)OCCCC,–,inactive
C1CCC(SSC2CCCCC2)CC1,–,inactive
O=c1c(O)c(-c2ccc(O)c(O)c2)oc2cc(O)cc(O)c12,–,inactive
CCCCCCCCCCC,–,inactive
COc1cc(S(=O)(=O)O)c(C)cc1N=Nc1c(O)ccc2cc(S(=O)(=O)O)ccc12,60.2 µM (active),–
CC=Cc1ccc(O)c(OC)c1,–,inactive
Oc1ccc2ccccc2c1N=Nc1ccccc1,–,inactive
COc1ccc(C)cc1N,–,inactive
OC[C@@H](O)[C@@H](O)[C@H](O)[C@H](O)CO,–,inactive

# From PubChem BioAssay (EPA / NIEHS)
